Experimental data published in PubChem BioAssay (Tox21).
Records with an inconclusive call do not appear. Active and inactive are the calls of the source. Unless noted, calls come from the whole dose curve; as a rule, active = well fitted curve in the direction sought with a large enough effect in the repeat runs; inconclusive = weak or mixed curves; inactive = no such curve, though single readings can be large; an effect the other way counts as inactive or inconclusive.

Experiments:
[1] = qHTS assay for small molecule agonists of the p53 signaling pathway (AID 651631; calls by dose curve; note: nearly all actives have a fitted effect of over 15% in size)
In short: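 Stably transfected HCT-116 cells (beta-lactamase behind p53 response elements) get compounds after a 5 h settling period; 16 h later at 37 °C, FRET substrate is loaded and fluorescence read after 2 h.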

[2] = qHTS assay for small molecules that induce genotoxicity in human embryonic kidney cells expressing luciferase-tagged ATAD5 (AID 651632); note: nearly all actives have a fitted effect of over 15% in size
In short: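 HEK293T cells carrying a luciferase reporter tagged to ATAD5 were exposed to compound or DMSO vehicle for 16 hr at 37C, 5% CO2. Amplite was added, and after 30 min at room temperature luciferase activity was read as a marker of ATAD5 induction.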

[3] = qHTS assay for small molecules that induce genotoxicity in human embryonic kidney cells expressing luciferase-tagged ATAD5 - cell viability (AID 651634; calls by dose curve; note: nearly all actives have a fitted effect of over 25% in size)
In short: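 HEK293T cells expressing luciferase-tagged ATAD5 were exposed to compound or DMSO for 15.5 hr at 37C, 5% CO2. Viability was then read as live-cell protease activity by CellTiter-Fluor fluorescence after 30 min at 37C.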

[4] = qHTS assay for small molecule disruptors of the mitochondrial membrane potential - cell viability (AID 720634; calls by dose curve;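 note: human HepG2 liver cancer cells; series mostly up to about 83 µM; nearly all actives have a fitted effect of over 20% in size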)
In short: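 HepG2 cells seeded overnight at 37 C, then exposed to compound or DMSO for 1 hr at 37 C, 5% CO2. m-MPI dye added, then CellTiter-Glo for 30 min at room temperature; viability read as ATP luminescence.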

[5] = qHTS assay for small molecule disruptors of the mitochondrial membrane potential (AID 720635)
In short: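 Mitochondrial membrane potential tracked with Mito-MPS dye, red aggregates (ex 540/em 590 nm) against green monomers (ex 490/em 535 nm). Compound treatment 1 hr at 37C, dye 30 min in HepG2.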

[6] = qHTS assay to test for compound auto fluorescence at 590 nm (red) in HepG2 cells (AID 720674)
In short: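 We screened compounds on adherent HepG2 cells, incubating them for an hour at 37 C in 5% CO2 before reading emission at 590 nm under 540 nm excitation; values reflect equivalence to Rose Bengal sodium fluorescence.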

[7] = qHTS assay to test for compound auto fluorescence at 535 nm (green) in HepG2 cells (AID 720675)
[8] = qHTS assay to test for compound auto fluorescence at 460 nm (blue) in HEK293 cells (AID 720678)
In short: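 Cells were seeded and left to adhere for 4-5 hr at 37C. Compounds were then pin-transferred. After an overnight incubation at 37C under 5% CO2, intrinsic fluorescence at 405/460 nm was measured and referenced to triamterene.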

[9] = qHTS assay to test for compound auto fluorescence at 590 nm (red) in HEK293 cells (AID 720679)
In short: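 Each well held 2,000 HEK293 cells in medium containing 10% dialyzed FBS. Following 4-5 hr attachment at 37C, 23 nL test compound or DMSO was added; plates sat overnight, and red fluorescence (540/590nm) was recorded.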

[10] = qHTS assay to test for compound auto fluorescence at 535 nm (green) in HEK293 cells (AID 720680)
[11] = qHTS assay to test for compound auto fluorescence at 460 nm (blue) in HEK293 cell free culture (AID 720681)
In short: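 Blue fluorescence (Ex 405/Em 460 nm, triamterene-equivalent) was read immediately after pin transfer of compound or DMSO into medium (DMEM, 10% FBS) without cells.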

[12] = qHTS assay to test for compound auto fluorescence at 535 nm (green) in HEK293 cell free culture (AID 720682)
In short: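 Using fluorescein as calibrant, autofluorescence was quantified at 485/535 nm in cell-free DMEM containing 10% FBS after pintool addition of compound or vehicle.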

[13] = qHTS assay to test for compound auto fluorescence at 590 nm (red) in HEK293 cell free culture (AID 720683)
In short: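 Red-channel autofluorescence of compounds in culture medium (DMEM, 10% FBS), no cells, measured at 540/590 nm. Rose Bengal sodium is the reference fluorophore for equivalence.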

[14] = qHTS assay to test for compound auto fluorescence at 460 nm (blue) in HepG2 cell free culture (AID 720685)
In short: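 Compound (23 nL) or DMSO pinned into cell-free MEM with 10% FBS; blue fluorescence read at 405/460 nm excitation/emission, expressed as auto-fluorescence equivalency to triamterene.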

[15] = qHTS assay to test for compound auto fluorescence at 535 nm (green) in HepG2 cell free culture (AID 720686)
[16] = qHTS assay to test for compound auto fluorescence at 460 nm (blue) in HepG2 cells (AID 720687)
In short: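 Blue-channel autofluorescence (Ex/Em 405/460 nm, triamterene-equivalent) was measured after 1 hr compound exposure at 37 C, 5% CO2. Cells were HepG2, plated overnight at 37 C in MEM plus 10% FBS.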

[17] = target: Glucocorticoid receptor (Homo sapiens) (UniProt P04150); assay: qHTS assay to identify small molecule agonists of the glucocorticoid receptor (GR) signaling pathway (AID 720691; active = well fitted activation curve with a large enough effect in the signal ratio in the repeat runs, not every such curve was filed as active; the % refers to the signal ratio)
In short: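 GR-bla HeLa cells (beta-lactamase reporter under glucocorticoid response element) were plated 4 h at 37 C/5% CO2, given compounds in DMSO, and incubated 18 h at 37 C. LiveBLAzer B/G FRET substrate was added for 2 h at room temperature, then fluorescence intensity read.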

[18] = qHTS assay for small molecule agonists of the p53 signaling pathway - cell viability (AID 651633; calls by dose curve;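 note: p53RE-bla HCT reporter cells with a stable beta-lactamase p53 reporter; series mostly up to about 83 µM; nearly all actives have a fitted effect of over 30% in size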)
In short: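 Viability counter-read: CellTiter-Glo luminescence (30 min, room temperature) in the same p53RE-bla plates. These plates had been exposed to compounds for 16 h at 37 C.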

[19] = target: Glucocorticoid receptor (Homo sapiens) (UniProt P04150); assay: qHTS assay to identify small molecule antagonists of the glucocorticoid receptor (GR) signaling pathway (AID 720692; active = well fitted inhibition curve with a large enough effect in the signal ratio in the repeat runs, not every such curve was filed as active; the % refers to the signal ratio)
In short: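 GR-bla HeLa cells (beta-lactamase reporter under glucocorticoid response element) were pre-plated 4 h at 37 C, treated with compounds plus 5 nM dexamethasone (final) for 18 h, then read by LiveBLAzer B/G FRET fluorescence after 2 h.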

[20] = qHTS assay to test for compound auto fluorescence at 590 nm (red) in HepG2 cell free culture (AID 720684)
In short: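 Steps: dispense MEM/10% FBS medium, no cells; pin compound or DMSO vehicle; read red channel, Ex/Em 540/590 nm. Output given as Rose Bengal sodium equivalents.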
% is set by controls: 0 for no effect and ±100 for the full control effect.

Sequence of Glucocorticoid receptor (Homo sapiens) (P04150 whole entry, looked up): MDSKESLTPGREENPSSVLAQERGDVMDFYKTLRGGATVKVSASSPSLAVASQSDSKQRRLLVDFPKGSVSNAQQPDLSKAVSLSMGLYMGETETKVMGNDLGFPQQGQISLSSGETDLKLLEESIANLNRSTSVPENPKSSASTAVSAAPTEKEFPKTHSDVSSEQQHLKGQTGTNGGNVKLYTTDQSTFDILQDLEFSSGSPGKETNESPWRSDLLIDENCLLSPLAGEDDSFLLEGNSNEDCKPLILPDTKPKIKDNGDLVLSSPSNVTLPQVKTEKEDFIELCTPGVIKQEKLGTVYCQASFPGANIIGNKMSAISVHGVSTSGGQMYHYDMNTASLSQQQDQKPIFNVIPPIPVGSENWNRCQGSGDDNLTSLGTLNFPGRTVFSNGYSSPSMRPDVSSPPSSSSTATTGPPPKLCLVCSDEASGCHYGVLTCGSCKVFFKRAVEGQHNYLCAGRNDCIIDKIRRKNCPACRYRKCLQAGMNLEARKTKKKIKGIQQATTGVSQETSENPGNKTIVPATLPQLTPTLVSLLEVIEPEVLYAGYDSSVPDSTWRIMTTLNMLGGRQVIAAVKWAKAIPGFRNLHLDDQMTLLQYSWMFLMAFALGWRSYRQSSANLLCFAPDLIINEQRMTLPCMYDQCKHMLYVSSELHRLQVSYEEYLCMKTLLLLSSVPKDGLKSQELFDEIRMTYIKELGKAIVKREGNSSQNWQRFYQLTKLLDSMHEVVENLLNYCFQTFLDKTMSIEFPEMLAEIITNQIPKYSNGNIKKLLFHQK

CCOC(=O)CC(C(C)=O)C(C)=O
inactive: Potency [1] | Potency [2] | outcome [3] | outcome [4] | Potency [5] | outcome [6] | outcome [7] | outcome [8] | outcome [9] | outcome [10] | outcome [11] | outcome [12] | outcome [13] | outcome [14] | outcome [15] | outcome [16] | Potency [17]

CCCCCCCCCCCBr
inactive: Potency [1] | Potency [2] | outcome [18] | outcome [3] | outcome [4] | outcome [6] | outcome [7] | outcome [8] | outcome [9] | outcome [10] | outcome [11] | outcome [13] | outcome [14] | outcome [15] | outcome [16] | Potency [17] | outcome [19]

C[n+]1ccccc1/C=N/O
inactive: Potency [1] | Potency [2] | outcome [3] | outcome [4] | Potency [5] | fluorescence, relative to Rose Bengal [6] 0.247% [at 18.6 µM] | fluorescence, % of fluorescein control [7] -0.126% [at 18.6 µM] | fluorescence, % of triamterene [8] -0.0874% [at 18.6 µM] | fluorescence, % of fluorescent control [9] -1.07% [at 18.6 µM] | fluorescence, % of fluorescein [10] -0.0429% [at 18.6 µM] | fluorescence, % of fluorescent control [11] 0.0506% [at 18.6 µM] | activity change [12] -0.0149% [at 18.6 µM] | fluorescence, % of fluorescent control [13] -0.29% [at 18.6 µM] | fluorescence, % of fluorescent control [14] -0.0014% [at 18.6 µM] | fluorescence, % of fluorescein control [15] 0.0162% [at 18.6 µM] | fluorescence, % of fluorescent control [16] 0.0546% [at 18.6 µM] | Potency [17] | outcome [19]

CN1C(CCl)Nc2cc(Cl)c(S(N)(=O)=O)cc2S1(=O)=O (centres undefined)
inactive: Potency [1] | Potency [2] | outcome [3] | outcome [4] | outcome [6] | outcome [7] | outcome [8] | outcome [9] | outcome [10] | outcome [11] | outcome [12] | outcome [13] | outcome [20] | outcome [14] | outcome [16] | Potency [17] | outcome [19]
